In the library only some 5.7% were active in any assay of this set; here they are far more common.
MPTP block – permeability transition pore inhibition | isolated mouse mitochondria, Ca2+ swelling absorbance, 30 min | inhibition, % at 10 µM | actives 1.4% (n = 360,000);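 active = inhibition of 50% or more, scaled per plate between neutral and stimulator controls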
NR3A LBD binder – modulates the human NR3A ligand-binding domain; NR3A LBD differential scanning fluorimetry, Tm shift; 0% = protein alone, 100% = glycine-bound protein; Tm shift relative to glycine control, % at 25 µM; actives 2.5% (n = 340,000);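 active = melting temperature shift of at least 10% of the positive control shift, at one fixed dose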
Myeloid diff MLP – promotes myeloid progenitor differentiation | ER-HoxA9 myeloid progenitors, lysozyme-GFP differentiation, flow cytometry | calls only at 10 µM | actives 1% (n = 360,000);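 active = normalized GFP-positive differentiation at or above the plate's own cutoff, the solvent-only control mean plus 3 SD; inconclusive = no clear call, values can overlap the other calls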;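 note: cells exposed to compound for four days before flow analysis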
rCAG binder – binds r(CAG) RNA repeats; inhibition, % at 3 µM; actives 1.3% (n = 370,000); r(CAG) RNA repeat, TO-PRO-1 dye displacement fluorescence; AID 651821;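 active = inhibition above the plate cutoff, the mean of all test compounds on that plate plus 3 SD, cut at about 35% in these data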;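 note: higher means more dye released from RNA so lower well fluorescence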
FAS TE block – inhibitors of human fatty acid synthase thioesterase domain; recombinant FAS-TE, OMFH fluorogenic substrate, fluorescence endpoint; inhibition, % at 15 µM; actives 0.67% (n = 360,000); AID 602261;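 active = compounds whose normalised, plate-corrected inhibition of enzyme fluorescence in the single-dose primary screen is 50% or more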
rCAG binder conf – r(CAG) RNA repeat binding, confirmation. shares compounds with rCAG binder. TO-PRO-1 dye displacement fluorescence. inhibition, % at 3 µM. actives 70% (n = 4,300);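 active = inhibition above a per-plate cutoff, the mean inhibition of sample wells plus 3 SD, cut at about 35% in these data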;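 note: loss of TO-PRO-1 fluorescence as compound displaces dye from 1x1 AA loop RNA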
dCAG dye counter – DNA CAG dye complex inhibition counter-screen. d(CAG) DNA oligo TO-PRO-1 dye displacement, fluorescence. shares compounds with rCAG binder. inhibition, % at 3 µM. actives 94% (n = 4,300);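 active = inhibition above its plate's cutoff, the mean test-well inhibition plus 3 SD, cut at about 4.8% in these data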;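 note: hits displace the dye from DNA and so lower well fluorescence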
dCAG dye DR – disrupts DNA CAG TO-PRO-1 complex in dose response. shares compounds with rCAG binder. DNA CAG/GTC duplex TO-PRO-1 dye displacement fluorescence. IC50, µM. actives 20% (n = 250); in the data active = IC50 below about 10 µM
Each line names hits and unclear results; the compound was inactive in the other large screens (follow-up assays come after a bar, where shown).

O=C(OCc1cn(Cc2ccc(F)c(F)c2)nn1)N1CCCC1	none (no result: MPTP block, NR3A LBD binder, Myeloid diff MLP, FAS TE block)
O=C(O)c1cccc(Nc2nc(-c3ccccc3)nc3ccccc23)c1	rCAG binder 49.5 | rCAG binder conf inactive | dCAG dye counter 7.6
CCCCC1=CC2=CC(=O)C(C)(OC(=O)CC)C(=O)C2=CN1CCN1CCOCC1 (configuration not stated)	none (no result: MPTP block, Myeloid diff MLP, rCAG binder, FAS TE block)
CCCCN1CCN(C2=NC(=O)N(c3ccc(Br)cc3)C(=O)C2)CC1	none (no result: MPTP block, NR3A LBD binder, Myeloid diff MLP, FAS TE block)
NS(=O)(=O)c1ccc(NC(=O)/C(=C/c2ccncc2)NC(=O)c2ccccc2)cc1	none
COc1ccc(-n2c(COc3ccccc3)nnc2SCc2nc3ccccc3[nH]2)cc1	none (no result: MPTP block, NR3A LBD binder, Myeloid diff MLP, FAS TE block)
CNc1ccc(Br)cc(C(=O)/C=C/c2cccc(OC)c2OC)c1=O	rCAG binder 35.1 | rCAG binder conf inactive | dCAG dye counter 11.0
Oc1ccc2ccccc2c1/C=C/c1ccc2c(Br)cc(Br)c(O)c2n1	NR3A LBD binder 15.0, rCAG binder 48.0 (no result: Myeloid diff MLP) | rCAG binder conf 50.5 | dCAG dye counter 32.0
O=C(O)c1ccc(Cl)c(S(=O)(=O)Nc2cccc(C(=O)Nc3cccc(C(F)(F)F)c3)c2)c1	rCAG binder 39.1 | rCAG binder conf inactive | dCAG dye counter 7.9
CC(C)(C)c1ccc(S(=O)(=O)NC(=O)C2(C)CCN2C(=O)c2cccc3ccccc23)cc1 (configuration not stated)	rCAG binder 57 (no result: NR3A LBD binder) | rCAG binder conf 52 | dCAG dye counter 16
COC(=O)[C@]12CCCCC=C1N(Cc1ccccc1)C(=O)[C@H](CC(=O)NCc1ccccc1)C2	none (no result: NR3A LBD binder)
C[C@H](CO)N1C[C@H](C)[C@H](CN(C)Cc2ccncc2)Oc2ncc(C#CC3CC3)cc2C1=O	none (no result: NR3A LBD binder)
Cn1nnnc1Sc1ncnc2scc(-c3ccc(Cl)cc3)c12	none
CC(C)(C)c1ccc(S(=O)(=O)N2CC(C(=O)O)Oc3ccc(Cl)cc32)cc1 (configuration not stated)	rCAG binder 63 | rCAG binder conf 63 | dCAG dye counter 26
O=C(Nc1ccc(N2C(=O)C3C4C=CC(C4)C3C2=O)cc1)Nc1nnc(C(F)(F)F)s1 (configuration not stated)	NR3A LBD binder 20, rCAG binder 55 | rCAG binder conf 40 | dCAG dye counter 16
COc1ccc(/C=C2\SC(=S)N(C(Cc3ccccc3)C(=O)O)C2=O)cc1 (configuration not stated)	rCAG binder 65 | rCAG binder conf 71 | dCAG dye counter 34 | dCAG dye DR inactive
C[C@H](CO)N1C[C@H](C)[C@@H](CN(C)C(=O)Nc2cccc(F)c2)OCc2cn(nn2)CCCC1=O	none (no result: MPTP block, NR3A LBD binder, Myeloid diff MLP, FAS TE block)
CCCCNS(=O)(=O)/C=C/c1ccccc1CCNC(=O)OC(C)(C)C	none (no result: MPTP block, NR3A LBD binder, Myeloid diff MLP, FAS TE block)
Cc1nc(-c2ccc(C(=O)Nc3cccc(F)c3)cc2)cs1	none
O=C(CC(C(=O)O)c1ccc(Cl)cc1Cl)c1ccc(Cl)cc1 (configuration not stated)	rCAG binder 40.5 | rCAG binder conf inactive | dCAG dye counter inactive
Cc1ccc(S(=O)(=O)N2CCCCC2)cc1NC(=O)c1ccc2ccccc2n1	none
O=S(=O)(c1ccc(C(F)(F)F)cc1)N1CCCc2nc(-c3ccc(Br)cc3)ccc21	none (no result: MPTP block, NR3A LBD binder, Myeloid diff MLP, FAS TE block)
CCc1c(-c2ccc(Cl)cc2)ncn1Cc1cccc(-c2ccccc2)c1	none (no result: NR3A LBD binder, FAS TE block)
Cc1cccc(S(=O)(=O)NC(=O)C2(C)CCN2C(=O)Cc2ccc(C(C)(C)C)cc2)c1 (configuration not stated)	rCAG binder 40 (no result: NR3A LBD binder) | rCAG binder conf inactive | dCAG dye counter 7.5
CNc1ccc(Br)cc(C(=O)/C=C/c2cccc(Cl)c2Cl)c1=O	rCAG binder 48.1 | rCAG binder conf 50.1 | dCAG dye counter 23.2
Cc1ccc(S(=O)(=O)Nc2nc(C)c(C(=O)NNS(=O)(=O)c3cc(C)ccc3C)s2)cc1	rCAG binder 54.3 | rCAG binder conf 59.2 | dCAG dye counter 21.8
CC1CC(C)CN(C(=O)c2cccc(S(=O)(=O)Nc3cc(C(F)(F)F)ccc3Cl)c2)C1 (configuration not stated)	rCAG binder 71.1 | rCAG binder conf 66.2 | dCAG dye counter 27.3
N#Cc1c([N+](=O)[O-])cc([N+](=O)[O-])cc1S(=O)(=O)Cc1ccccc1	Myeloid diff MLP inconclusive
CCOC(=O)c1sc(N2C(=O)C(O)=C(C(=O)c3ccco3)C2c2ccc(C)o2)nc1C (configuration not stated)	rCAG binder 43.8 | rCAG binder conf 59.3 | dCAG dye counter 21.1
Cc1cccc(N2CCN(C(=O)Cc3c(C(=O)O)[nH]c4ccc(Cl)cc34)CC2)c1C	rCAG binder 49.9 | rCAG binder conf 72.0 | dCAG dye counter 36.8
CCN(CC)c1ccc(/C=N/NC(=O)Cc2nnc(NC(=O)Nc3ccccc3)s2)cc1	rCAG binder 59.5 | rCAG binder conf 40.0 | dCAG dye counter 26.9
CC(NS(=O)(=O)c1cccc(Cl)c1F)[C@H](O)c1ccccc1 (some centres not stated)	none (no result: NR3A LBD binder)
Cc1cc(C)n2nc(SCc3cccc(S(=O)(=O)N(C)C)c3)nc2n1	none
Cc1ccc(C)c(OCC(=O)Nc2cc(NC(=O)COc3cc(C)ccc3C)cc(C(=O)O)c2)c1	rCAG binder 49 | rCAG binder conf 77 | dCAG dye counter 41
CCc1nnc(NS(=O)(=O)c2ccc(NC(=S)NC(=O)/C=C/c3ccccc3)cc2)s1	rCAG binder 87 | rCAG binder conf 85 | dCAG dye counter 50
COc1ccc2[nH]c(O)c(N=NC(=O)c3ccc(NS(=O)(=O)c4cccs4)cc3)c2c1	rCAG binder 36 | rCAG binder conf 57 | dCAG dye counter 25
CN(Cc1cn(Cc2ccccc2)nn1)S(=O)(=O)c1ccc(F)cc1Br	none (no result: MPTP block, NR3A LBD binder, Myeloid diff MLP, FAS TE block)
Cc1ccc(S(=O)(=O)N2[C@@H](c3ccc(C(C)(C)C)cc3)C(C(=O)O)=CC[C@H]2c2cccc(Cl)c2)cc1	rCAG binder 87.8 | rCAG binder conf 74.8 | dCAG dye counter 41.0
O=C(O)COc1ccccc1/C=C1\C(=O)Nc2ccc(Br)cc21	rCAG binder 43 | rCAG binder conf inactive | dCAG dye counter 5.7
Cc1onc(-c2ccccc2)c1-c1nnc(COC(=O)c2ccc(F)cc2)o1	none (no result: NR3A LBD binder)
Cc1ccc2nc(N3C(=O)C(O)=C(C(=O)c4ccc(C)o4)C3c3cccc(O)c3)sc2c1 (configuration not stated)	rCAG binder 69.5 | rCAG binder conf 69.3 | dCAG dye counter 32.6
C/C(=N\N=C(/N)SC1CC(=O)N(c2cccc(Cl)c2)C1=O)c1cccs1 (configuration not stated)	rCAG binder 54 (no result: NR3A LBD binder) | rCAG binder conf 73 | dCAG dye counter 29 | dCAG dye DR inactive

Source: PubChem
